Source: PubChem
A selection: hits, their analogues and other compounds. The true share with any hit is near 2.5%.
CRFBP-R2 agonist – agonists of CRF-BP/CRF-R2 complex, primary screen, cell-based, HEK293, calcium dye fluorescence, uHTS; CRF-binding protein / CRF receptor 2 complex (human); calcium dye fluorescence (FLIPR); percent of saturating CRF peptide response; activation, % at 13.2 µM; hit rate 0.46% among 350,000; AID 588473, 2011;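 active = activation of at least 50%, plus an integration ratio under a set limit after plate pattern correction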
SKN-1 inh – suppressors of acrylamide-induced Pgst-4::GFP reporter in worms, primary screen, SKN-1 inhibitor project, whole organism, uHTS, GFP/RFP fluorescence ratio, strain VP596 | hit rate 0.49% among 360,000 | C. elegans VP596 Pgst-4::GFP/RFP ratio, 24 h | inhibition, % at 21.8 µM | AID 624304, 2012;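 active = interference check ratio from 0.5 to 1.5 plus GFP to RFP signal ratio inhibition reaching or exceeding a fixed threshold, cut at about 30% in these data, passing the limit was not always enough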
hiPSC survival – enhancers of single-cell hiPSC survival, primary screen, ATPlite luminescence; 100% = ROCK inhibitor wells, 0% = DMSO; survival enhancement, % at 20 µM; hit rate 0.044% among 360,000; in the data active = survival enhancement above about 18%;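 also: cells exposed to compounds for 16 hours before the ATP read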
H9c2 protect – cardioprotection against H2O2-induced cell death, primary screen, uHTS, H9c2 cells, ATPLite luminescence; H9c2 cardiomyocytes, H2O2 injury protection, 2 h; protection from H2O2 cell death, % at 20 µM; hit rate 0.63% among 360,000; AID 588492, 2011;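 active = compounds giving at least 50% protection of heart cells from peroxide-induced death in the single-dose screen, raw or plate-pattern-corrected value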
TAG inh – inhibitors of triacylglycerol accumulation, primary screen, cell-based, uHTS, fluorescence, H9c2; H9c2 cells, Nile Red lipid (TAG) fluorescence; cells loaded with 200 µM oleic acid; inhibition, % at 12.5 µM; hit rate 0.66% among 230,000; AID 651582, 2012;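 active = pattern-corrected inhibition of lipid staining of at least 50% with the nuclear-stain viability signal not falling by more than 50%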
CRFR2-BP antag – antagonists of CRF-BP/CRF-R2 complex, primary screen, cell-based, HEK293, calcium dye fluorescence, uHTS. CRF-induced calcium fluorescence. inhibition, % at 11.8 µM. hit rate 0.59% among 350,000. AID 588475, 2011;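 active = inhibition of the ligand-induced calcium signal above about 50% at the single tested concentration, limit read from the data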
Hits are given with their value; – = inactive; · = no result given.

SMILES	CRFBP-R2 agonist	SKN-1 inh	hiPSC survival	H9c2 protect	TAG inh	CRFR2-BP antag
COc1ccc(NC(=O)c2ccc3c(c2)OCO3)cc1Cl	–	41	–	–	–	–
O=C(CCN1CCCC1=O)NC1CCCc2c1cnn2-c1ccccc1F (stereo unspecified)	–	–	–	–	·	54
O=C(N/N=C/c1ccccc1Cl)c1ccncc1	–	–	–	–	·	–
O=C(Nc1ccc(Cl)cn1)c1cccc(S(=O)(=O)N2CCCCCC2)c1	–	–	–	–	–	–
COc1ccccc1S(=O)(=O)N[C@@H]1CC[C@@H](CCn2cc(C3CC3)nn2)O[C@@H]1CO	·	–	·	·	·	·
CCOc1ccc(N2C(=O)C3Sc4[nH]c(=O)sc4C(c4ccc(OC)c(OC)c4)C3C2=O)cc1 (stereo unspecified)	–	–	–	–	–	–
Cn1ccc2c(/C=C/c3ccc(F)cc3)cc3c(c21)C1CCC3O1 (stereo unspecified)	·	–	–	–	·	·
COC(=O)[C@@]12C[C@@H](CC(=O)N3CCCCC3)C(=O)N(Cc3ccccc3)C1=CCC(C)(C)C2	·	–	·	·	·	·
Cc1ccc(S(=O)(=O)N2CCC(=O)N([C@H](COCc3ccc(Cl)c(Cl)c3)Cc3ccccc3)CC2)cc1	·	–	–	·	·	·
O=S(=O)(c1ccc(N2CCN(Cc3ccccc3)CC2)nc1)N1CCCC1	–	–	–	–	–	–
CCOc1ccc(C(C)=O)cc1CC(C(N)=O)C(N)=O	–	–	–	–	–	–
Cc1cc([N+](=O)[O-])nn1CC(=O)N/N=C/c1ccccc1O	–	–	–	58	–	–
Nc1ncnc(NNC(=O)CNC(=O)c2c(F)cccc2Cl)c1[N+](=O)[O-]	–	–	–	–	–	101
Cc1cc(C)c(OCCOCCN2CCNCC2)c(C)c1	–	39	–	–	–	–
Cc1ccccc1Oc1ccc2c(c1)[C@@H]1C[C@H](N(C)C(=S)Nc3ccc(F)cc3)[C@H]([C@H](C)O)C(=O)N1CC2	–	–	–	–	–	–
CC(=O)c1c(C)[nH]c(C(=O)COC(=O)c2c(-c3ccccc3)noc2C)c1C	–	–	–	–	–	–
O=C(Nc1ccccc1)c1cccc2c(-c3cccnc3)coc12	·	–	–	62.6	–	·
O=C(N/N=C/c1ccccn1)c1cccc([N+](=O)[O-])c1	–	–	–	60.6	–	–
O=C(Nc1cc(S(=O)(=O)N2CCOCC2)ccc1O)c1ccc(NS(=O)(=O)c2ccc(Cl)s2)cc1	–	–	–	–	·	–
C=CCc1cccc2cc(C(=O)Nc3ccc(S(=O)(=O)Nc4nnc(CC)s4)cc3)c(=O)oc12	–	–	–	–	·	60.7
Cc1ccc(-c2n[nH]c(=O)c3ccccc23)cc1S(=O)(=O)Nc1ccccc1	–	–	–	83	·	–
CC(C)CCOP(=O)(c1ccc(N(C)C)cc1)C(Nc1ccccc1)c1ccc(N(C)C)cc1 (stereo unspecified)	–	–	–	–	–	111
COc1ccccc1/C=C/C(=O)NCC(=O)N/N=C/c1ccccc1	–	–	–	–	·	–
CCOC(=O)c1ccc2c(c1)nc(SCC(=O)c1cc3ccccc3o1)n2CC	–	52	–	–	–	–
COc1ccc(C2=NN(C(=O)c3cccs3)C(c3ccccc3O)C2)cc1 (stereo unspecified)	–	–	–	–	·	–
SMILES	CRFBP-R2 agonist	SKN-1 inh	hiPSC survival	H9c2 protect	TAG inh	CRFR2-BP antag
COc1ccc(C2C3=C(N=C4SCC(=O)N42)c2ccccc2CC3)cc1OC (stereo unspecified)	–	48	–	–	·	–
C/C(=N\NC(=O)CSCc1ccc([N+](=O)[O-])cc1)c1ccccc1	–	–	–	–	–	–
CC1CCCC(C)N1C(=O)CSc1nc2ccccc2c(=O)[nH]1 (stereo unspecified)	–	–	–	70	–	–
O=C(COc1cccc(NC(=O)c2cccc([N+](=O)[O-])c2)c1)c1ccc(F)cc1	–	–	–	78.5	–	–
CCCCC[C@@H]1C=C(C(=O)O)[C@H](c2cccc(C)c2)N1S(=O)(=O)c1ccc(C)cc1	–	–	–	–	–	60
CC(C)(C)c1nnc(N/N=C/c2ccccc2O)n(N)c1=O	–	–	–	52	·	–
O=C1c2ccccc2NC(c2ccc(-c3ccc(F)cc3)o2)N1O (stereo unspecified)	–	–	–	–	–	–
Cc1cc(NC(=O)CCSc2nc(-c3ccco3)cc(C(F)(F)F)n2)no1	–	–	–	–	–	91
CCc1nc2c(OCc3cc(Cl)cc(Cl)c3)cccn2c1N(C)C(=O)CC(C)C	·	–	–	–	–	·
O=C(NCc1ccccc1)c1ccc(S(=O)(=O)N2CCCC2)cc1	–	–	–	–	·	–
CCOC(=O)C1=CCC(c2cccc(C)c2)N(S(=O)(=O)c2ccc(C)cc2)C1 (stereo unspecified)	·	–	–	–	·	·
CC(C)(C)CC(C)(C)n1nnnc1N	–	–	–	–	–	–
CN(C)c1nc(NCc2ccccc2)nc(SCC(=O)Nc2ccccc2Cl)n1	–	–	–	–	·	58
COCCCNC(=O)/C(C#N)=C1\N=C(NC(=O)c2cccs2)c2ccccc21	–	–	–	58	–	–
Cc1cc([N+](=O)[O-])ccc1NCc1ccc2c(c1)OCCO2	–	–	–	–	·	53
O=C(CN1CCCCC1)NC(=O)NCc1ccccc1	–	–	–	–	·	–
Cc1ccc(C(=O)N/N=C\c2ccc(-c3ccc([N+](=O)[O-])cc3)o2)cn1	–	–	–	–	–	–
CCCCCCCCNS(=O)(=O)CCNCc1ccc(OC)cc1	–	–	–	–	–	114.8
O=C(CCl)N=c1sccn1Cc1ccccc1Cl	–	–	–	–	76	–
CCc1noc(C)c1C(=O)N1CCSC1=Nc1cccc(Cl)c1C	–	–	–	–	–	71
O=C1c2ccccc2NC(c2ccc(-c3cccc([N+](=O)[O-])c3)o2)N1O (stereo unspecified)	–	–	–	56	–	–
CC(=O)Nc1csc2ccccc12	–	–	–	–	–	–
O=C1c2ccccc2C(=O)N1CCCCON1C(=O)c2ccccc2C1=O	–	–	–	–	·	–
